# Laboratory results as given in PubChem BioAssay (NCI).
# This is part of a sample that, as a whole, favours compounds with a hit. Of some 83,000 tested, about 20% had one in any assay.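 Cells were grown in 96-well plates and exposed to the test compound at a single concentration for 48 hours; results are reported as percent growth, with values below 10 considered active.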 Values without a mark were called inactive. Active and inactive are the calls of the source.
# Tested on: MDA-MB-468 breast
# Experiment: NCI-60 one-dose screen, 48 h (100 = growth as untreated, 0 = no growth, -100 = all killed)
# Details: 10 µM unless noted
row,SMILES,growth
1,CCCCCCCCCCCCCCCCCC1OCC(COC(=O)O[C@]2(CC)C(=O)OCc3c2cc2n(c3=O)Cc3cc4ccccc4nc3-2)O1 (some centres not stated),69.9%
2,C=C(C)[C@@H]1CC[C@]2(C(=O)N3CCN(C)CC3)CC[C@]3(C)[C@H](CC[C@@H]4[C@@]5(C)C/C(=C/c6cccnc6)C(=O)C(C)(C)[C@@H]5CC[C@]43C)[C@@H]12,51.5%
3,CCC(CC)C(=O)OC(C)COc1ccc(C(C)(C)C)cc1 (configuration not stated),94.6%
4,COc1cc(/C=C/C(=O)c2cc(OC)c(OC)c(OC)c2)ccc1OCc1ccccc1,21.5%
5,O=C(NNC(=O)c1ccc(NC(=O)c2ccccn2)cc1)Nc1ccc([N+](=O)[O-])cc1,94.2%
6,Cc1cc(C)c(/C=C2\C(=O)Nc3ccc(NC(=O)CCCCCCC(=O)NO)cc32)[nH]1,13%
7,Cc1nc2cc(Nc3nc(NCCN)nc(Nc4ccc(F)cc4)n3)ccc2n1Cc1ccccc1,73.2%
8,COc1cc(/C=C\c2cc(OC)c(OC)c(OC)c2)cc(N)c1OC,58.4%
9,Nc1nc(Cl)nc2c1ncn2C1O[C@H](CO)[C@@H](O)[C@@H]1F (some centres not stated),5.22% (active)
10,COc1cc(OC)cc(C(=O)Nc2cc(-c3cccnc3)nc(NCCCN3CCOCC3)n2)c1,83.2%
11,COc1ccc2[nH]c(O)c(/C=c3/ccc4c(c3)N=C(c3ccc(F)cc3)N=4)c2c1,76%
12,CCCCn1c(=O)[nH]c(N)c([C@@H]2c3c([nH]c(=O)n(CCCC)c3=O)Oc3ccc4ccccc4c32)c1=O,113%
